Source: PubChem BioAssay (NCATS)
Results filed as inconclusive are left out. Entries that show only a call come without a potency. The source made the active and inactive calls. Calls follow the shape of the dose curve; as a rule, active = well fitted curve in the direction sought with a large enough effect; inconclusive = small, poorly fitted or top-dose-only effect, or another doubt; inactive = no such curve, though single readings can be large; an effect the other way counts as inactive or inconclusive.

Experiments:
[1] = molecular target: Aldehyde dehydrogenase, mitochondrial (Homo sapiens) (UniProt P05091); experiment: qHTS for Inhibitors of the Aldehyde Dehydrogenase Family (ALDH2) Primary screen (AID 2061308); also: nearly all actives have a fitted effect of over 55% in size
[2] = molecular target: Retinaldehyde dehydrogenase 3 (Homo sapiens) (UniProt P47895); experiment: qHTS for Inhibitors of the Aldehyde Dehydrogenase Family (ALDH1A3) Primary screen (AID 2061315)

Row | Compound | Potency [1] | Potency [2]
1 | Cc1cc(C)n2ncc(C(=O)NC3CCC(C(C)(C)C)CC3)c2n1 (centres undefined) | inactive | inactive
2 | Cc1cc(NC(=O)c2csc(NC(=O)Cc3ccc(Cl)c(Cl)c3)n2)no1 | inactive | inactive
3 | Clc1ccccc1-c1nc(NCc2ccc(-c3cccnc3)cc2)c2ccccc2n1 | inactive | inactive
4 | CC(=O)c1cccc(-c2ccc(-c3nc4ccccc4c(=O)[nH]3)o2)c1 | inactive | inactive
5 | O=C1c2ccccc2C(=O)N1c1ccc(Cl)cc1 | inactive | inactive
6 | O=C(Nc1ccc(Cl)c([N+](=O)[O-])c1)Nc1nnc(C2CCCCC2)s1 | inactive | inactive
7 | O=C(NCc1ccccc1)Nc1nnc(-c2ccncc2)s1 | inactive | inactive
8 | O=C(O)c1ccc2c(c1)C(=O)N([C@H](Cc1ccc(O)cc1)C(=O)O)C2=O | inactive | inactive
9 | N[C@@H](Cc1ccc(OS(=O)(=O)c2ccccn2)cc1)C(=O)N1CCN(c2ccccc2)CC1 | inactive | inactive
10 | COC(=O)c1ccccc1NC(=O)c1ccccc1OC(F)F | inactive | inactive
11 | Oc1ccc(/C=C/c2ccccc2F)c2cccnc12 | inactive | inactive
12 | CC[C@@H]1C(=O)O[C@]23C=C[C@@H]4C(C(=O)OC)=CO[C@H](O[C@@H]12)[C@@H]43 | inactive | inactive
13 | Cc1cc2c(s1)c1cnn(Cc3ccc(F)c(Cl)c3)c(=O)c1n2C | inactive | inactive
14 | CCS(=O)(=O)N1CCC(C(=O)Nc2ccc(S(=O)(=O)Nc3nccs3)cc2)CC1 | inactive | inactive
15 | CCC(=O)Nc1ccc(Cl)cc1C(=O)c1ccc[nH]1 | inactive | inactive
16 | Cc1ccc(CNc2ncnc3ccc(-c4ccoc4C)cc23)o1 | inactive | inactive
17 | S=C(NCCCc1cnc[nH]1)NCCN(Cc1ccc(Cl)c(Cl)c1)c1ccc(Br)cn1 | inactive | inactive
18 | O=S(=O)(Nc1nc(-c2ccccc2C(F)(F)F)nc2ccccc12)c1ccc(Br)cc1 | inactive | inactive
19 | Cc1cc(C)nc(NC(=S)N2CCN(c3cccc(S(C)(=O)=O)c3)CC2)c1 | inactive | inactive
20 | O=[S+]([O-])(Nc1ccc(C2CCNCC2)cc1)c1ccc(NCc2ccc(Cl)cc2O)cc1 | inactive | inactive
21 | Cc1cc(C=CC#N)cc(C)c1Nc1nc(Nc2ccc3c(c2)OCO3)c2[nH]cnc2n1 | inactive | inactive
22 | Cc1cc2c(s1)c1cnn(Cc3c(F)cc(F)cc3F)c(=O)c1n2C | inactive | inactive
